Consider 70 molecules from PubChem BioAssay AID1117361 (Southern Research Institute, 2015).

Hit rate of the full screen: of about 3,600 compounds, about 900 (25%) were called active. How the calls were made is not given here. These entries were drawn from the full list. Where a call stands in place of a potency, no number is given. Potency and affinity values are given separately.

The assay addresses Protein Tat (Human immunodeficiency virus type 1 group M subtype B (isolate HXB2)) (UniProt P04608). The assay is described as follows: HIV-1 Tat–TAR interaction blockers – biochemical, fluorescence polarization, FAM-labeled TAR RNA, counter-screen for Vif-APOBEC3G degradation inhibitor project, dose response (AID 1117361). As to conditions: Tat-TAR RNA binding; series mostly up to 100 µM.
`CCOC(=O)C(NC(=O)NC1CCCCC1)(c1ccccc1)C(F)(F)F` (stereo not given): the outcome was inactive.
The value for `CCOc1ccccc1C(=S)NC1CCCCC1` was “inactive”; that for `COc1cc(CN2CCNC(=O)C2CC(=O)N(Cc2nccn2C)C(C)C)cc(OC)c1` (stereo not given) was “inactive”.
For the molecule `CCOCC(=O)Nc1nc2ccc(OC)cc2s1`, the molecule was called inactive.
The value for `CC(NC(=O)c1cccs1)C(c1cccs1)N1CCN(Cc2ccccc2)CC1` (stereo not given) was “inactive”; that for `COCCCN1C(=O)C(O)=C(C(C)=O)C1c1ccccn1` (stereo not given) was “inactive”; that for `CCOc1ccc(OCC)c(S(=O)(=O)NCc2ccc3c(c2)OCO3)c1` was “inactive”.
The result for `COC(=O)CC(NS(=O)(=O)c1cccs1)c1cccc2ccccc12` (stereo not given) reads “inactive”; that for `Cc1ccc(SCCNC(=O)c2cccc([N+](=O)[O-])c2C)cc1`, “inactive”; that for `CCOC(=O)Cn1c(=O)oc2cc(S(=O)(=O)Nc3c(C)cc(C)cc3C)ccc21`, “inactive”.
As for `CCOc1ccc(Br)cc1/C=N/O`, the outcome was inactive.
For `O=C(CN1C(=O)c2ccccc2C1=O)NCC(=O)OCC(=O)c1cccc([N+](=O)[O-])c1`, the outcome was inactive.
Turning to `O=C1CN(C(=O)COC(=O)C23CC4CC(CC(O)(C4)C2)C3)c2ccccc2N1`, the molecule was called inactive.
The value for `COc1ccc(NC(=O)CCc2nc(-c3ccccc3F)no2)cc1` was “inactive”; that for `O=C(NCCCN1CCOCC1)c1ccc(Br)s1` was “inactive”; that for `CC1CCN(C(=O)CCc2nc3cc(S(=O)(=O)N(C)C)ccc3n2C)CC1` was “inactive”.
Turning to `CCC(CC)NC(=O)Nc1ccc(F)cc1F`, the result was inactive.
Regarding `CCC(CC)c1nc2cc(OC)c(OC)cc2c(=O)o1`, the molecule was classed as inactive.
Turning to `Oc1ccc(C2Nc3cccc4cccc(c34)N2)c(O)c1`, the molecule was called inactive.
In the case of `CCOC(=O)C1CCCC12Nc1cccc3cccc(c13)N2` (stereo not given), the call was inactive.
Take `CCCCc1nc2sc3c(=O)[nH]cnc3c2c2c1CCCC2`: the outcome was inactive.
In the case of `CC(C)(C)C(=O)OCc1nc(-c2ccc(O)c(O)c2)cs1`, the outcome was inactive.
Consider `Cc1cccnc1Nc1nc(-c2ccc(O)c(O)c2)cs1`, for which the call was inactive.
The result for `CCc1nnc(NC(=O)c2ccc(S(=O)(=O)N(CC(C)C)CC(C)C)cc2)o1` reads “inactive”.
Turning to `CCCNC(=O)c1ccc(-c2nc3ccccc3s2)s1`, the result was inactive.
Consider `Cc1nnc(SCCCn2c(N3CCN(c4ccccc4)CC3)nc3c2c(=O)[nH]c(=O)n3C)s1`, for which the outcome was inactive.
Consider `NCCCSC1=NCCCN1`, for which the result was inactive.
The result for `CCCCCOC(=O)C1=C(C)Nc2nnnn2C1c1ccccc1Cl` (stereo not given) reads “inactive”; that for `COc1ccccc1NC(=O)C1=C(C)Nc2nnnn2C1c1ccccn1` (stereo not given), “inactive”; that for `COc1cccc(N2C(=O)C3ON(c4ccccc4)C(c4cccs4)C3C2=O)c1` (stereo not given), “inactive”.
With `COc1ccc(N2CCN(CC(=O)c3c(C)n(C)c4ccc(OC)cc34)CC2)cc1`, the outcome was inactive.
The value for `CN1CCN(CCCNC(=O)C2CC(=O)N(C3CCCCC3)C2)CC1` (stereo not given) was “inactive”; that for `C=CCn1c(C)cc(C(=O)COC(=O)C2CC(=O)N(Cc3ccccc3)C2)c1C` (stereo not given) was “inactive”.
The result for `CC1C/C(=N/N2C(=O)CSC2=S)CC(C)(C)C1` (stereo not given) reads “inactive”.
The value for `COCCNc1nc2c(c(=O)n(C)c(=O)n2C)n1Cc1cccc(C)c1` was “inactive”; that for `CCOc1cc(C(=O)Nc2cc(C)ccn2)cc(OCC)c1OCC` was “inactive”.
Turning to `COc1ccc(S(=O)(=O)n2nc(OC(=O)c3ccc(C)cc3)cc2N)cc1`, the outcome was inactive.
The value for `Nc1ccc(N=Nc2ccc(O)cc2)c(N)n1` was “inactive”.
In the case of `COCCn1c(SCC(=O)N2CCC(C)CC2)nc2c([nH]c3ccccc32)c1=O`, the call was inactive.
Turning to `Cn1nc(C(F)(F)F)c2cc(C(=O)NC3CC3)sc21`, the molecule was called inactive.
The value for `O=[N+]([O-])c1ccc(CNc2ccc(F)cc2)s1` was “inactive”; that for `COc1cccc(CN2CCSCC2)c1` was “inactive”; that for `CCOc1ccc(N(CC(=O)Nc2cccc(OC)c2)S(=O)(=O)c2c(C)noc2C)cc1` was “inactive”.
`CCN1CCN(S(=O)(=O)c2cccs2)CC1`: the call was inactive.
Take `O=c1c2ccccc2c(-c2ccccc2)nn1-c1cc(Cl)ccc1[N+](=O)[O-]`: the call was inactive.
The result for `O=[N+]([O-])c1ccc(O)c2ncccc12` reads “inactive”.
Take `Cc1ccccc1CS(=O)(=O)Cc1ccc(C(=O)N2CCOCC2)o1`: the molecule was classed as inactive.
Take `O=C(COC(=O)Cc1cccc(C(F)(F)F)c1)NCC1CCCO1` (stereo not given): the molecule was classed as inactive.
As for `COc1ccc(CC(=O)Nc2ccc(-c3csc(C)n3)cc2)cc1`, the call was inactive.
Take `O=C(O)/C=C/c1ccc(S(=O)(=O)N2CCN(CCN3C(=O)C4C5C=CC(C5)C4C3=O)CC2)cc1` (stereo not given): the molecule was called inactive.
The result for `COc1ccc(-n2c(SCC(=O)NNC(=O)c3ccccc3C)nnc2-c2ccncc2)cc1` reads “inactive”.
The value for `CC(C)(C)c1cc(N/C=C\c2nnnn2-c2ccc(Br)cc2)no1` was “inactive”.
The result for `CC(/C=C/c1ccco1)=N\NC(=O)c1cccnc1` reads “inactive”; that for `CCCCn1cnc2c1c(=O)n(C)c(=O)n2C`, “inactive”.
Take `COc1ccc(/C=N/NC(=O)Cn2cnc3c2c(=O)n(C)c(=O)n3C)c(OC)c1OC`: the call was inactive.
Take `O=C(Nc1ccc2c(c1)oc1ccccc12)c1cccnc1`: the result was inactive.
The result for `O=C(c1cc(COc2ccc(F)cc2F)on1)N1CCN(C2CCCC2)C(=O)C1` reads “inactive”.
The value for `CC(C)CCn1cnc2c([nH]c3cccc(Cl)c32)c1=O` was “inactive”; that for `CCCS(=O)(=O)N1CCC(C(=O)NCCCN(CC)c2cccc(C)c2)CC1` was “inactive”; that for `CCc1nnc(NC(=O)C(NS(=O)(=O)c2ccc3c(c2)OCCO3)C(C)C)s1` (stereo not given) was “inactive”.
The value for `Nc1nc(SCc2nc(-c3ccccc3)no2)[nH]c(=O)c1-c1ccccc1` was “inactive”; that for `Cc1ccc(-c2nnn(CC(=O)N(c3ccc(F)cc3)C(C(=O)NC3CCCC3)c3ccco3)n2)o1` (stereo not given) was “inactive”.
Regarding `O=C(CC(=O)NN=Cc1ccc2c(c1)CCC2)NN=Cc1ccc2c(c1)CCC2`, the molecule was classed as inactive.
Consider `O=S(=O)(c1ccc(NC(=S)N/N=C/c2ccc(O)c(O)c2)cc1)N1CCOCC1`, for which the result was inactive.
In the case of `Cc1[nH]c2ccccc2c1C(=O)CN1CCC(C(N)=O)(N2CCCCC2)CC1`, the call was inactive.
For `C[C@H](NC(=O)c1ccco1)C(=O)Nc1cccc([N+](=O)[O-])c1`, the molecule was called inactive.
The result for `CCNS(=O)(=O)c1ccc(NS(=O)(=O)c2cc(C)ccc2C)cc1` reads “inactive”; that for `N/C(=N\OC(=O)COc1ccc2ccccc2c1)c1ccccn1`, “inactive”; that for `Cc1ccc(-c2nn3c(C)nnc3s2)cc1NC(=O)CSc1ccc(Cl)cc1`, “inactive”.
For the molecule `COc1ccc(C)cc1-n1c(SCC(=O)Nc2cc(C)on2)nc2sc(C)c(C)c2c1=O`, the call was inactive.
